PubChem BioAssay
Activity calls are given as the source filed them.

Experiments:
[1] = tested on: Plasmodium falciparum Sir2 (PF13_0152, Sir2A); test: pfSir2 binders on small-molecule microarrays, primary screen, biochemical, small-molecule microarray, 635 nm fluorescence (AID 1098); conditions: small-molecule microarray binding, fluorescence 635 nm; higher = more signal;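 note: score merges spot fluorescence intensity with its signal-to-noise ratio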
[2] = small-molecule microarray binders of probe aDKK1, primary screen, biochemical, biotinylated probe, 635/667 nm fluorescence (AID 1099); conditions: higher = more signal;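 note: score merges 667nm spot fluorescence with signal to noise across triplicate slides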
[3] = small-molecule microarray binders of probe aCHRDL2, primary screen, biochemical, biotinylated probe, 635/667 nm fluorescence (AID 1100); conditions: higher = more signal
[4] = splicing luciferase reporter signal modulators, primary screen, spliceosome inhibition project, cell-based, HEK293, splice +/- reporter (AID 1101); conditions: luminescence, 24 h, higher = more signal, called active from +8 up or from −8 down;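 note: HEK293 cells carrying a splicing-competent luciferase reporter gene; test concentration not given here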
[5] = target: Fibroblast growth factor 10 (Homo sapiens) (UniProt O15520); test: FGF10 binders on small-molecule microarrays, primary screen, biochemical, small-molecule microarray, 635 nm fluorescence (AID 1102); conditions: FGF10 binding, fluorescence 635 nm, higher = more signal
[6] = tested on: glycogen synthase kinase-3 (GSK3A per assay name; protocol says GSK3B); test: GSK3 binders on small-molecule microarrays, primary screen, biochemical, small-molecule microarray, 635 nm fluorescence, GSK3A (AID 1103); conditions: small-molecule microarray binding, fluorescence 635 nm; higher = more signal; note: the record names both GSK3A and GSK3B
[7] = target: Epidermal growth factor receptor (Homo sapiens) (UniProt P00533); test: EGFR binders on small-molecule microarrays, primary screen, biochemical, small-molecule microarray, 635 nm fluorescence (AID 1104); conditions: EGFR binding, higher = more signal;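 note: score merges 667 nm emission intensity with spot signal to noise over triplicate slides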
[8] = target: Follistatin-related protein 3 (Homo sapiens) (UniProt O95633); test: FSTL3 binders on small-molecule microarrays, primary screen, biochemical, small-molecule microarray, 635 nm fluorescence (AID 1105); conditions: FSTL3 binding, higher = more signal;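 note: score merges emission near 667 nm and signal to noise per printed spot across three slides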
[9] = target: Dickkopf-related protein 1 (Homo sapiens) (UniProt O94907); test: DKK1 binders on small-molecule microarrays, primary screen, biochemical, small-molecule microarray, 635 nm fluorescence scan (AID 1106); conditions: DKK1 binding, higher = more signal;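 note: score merges emission near 667 nm with signal to noise over three replicate slides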
[10] = tested on: Inhibin beta A chain (activin A); test: INHBA (activin A) binders on microarrays, primary screen, biochemical, small-molecule microarray, 635 nm fluorescence scan (AID 1107); conditions: small-molecule microarray binding, higher = more signal;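 note: mouse activin A protein probed at 4.33 µg/mL on printed slides; score merges bound-protein fluorescence near 667 nm with spot signal-to-noise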
[11] = tested on: Human papillomavirus type 1a protein E7 (residues 44-93); test: HPV1a E7 fragment binders on microarrays, primary screen, biochemical, small-molecule microarray, residues 44-93, 635 nm fluorescence (AID 1108); conditions: small-molecule microarray binding, fluorescence 635 nm; higher = more signal;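 note: E7 fragment applied at 1 µg/mL in TBST for 1 h at 4 C; score combines spot fluorescence with its signal to noise ratio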
[12] = modulators of HCV replicon luciferase signal, primary screen, HCV replication inhibitor project, Huh7 cells, luciferase reporter (AID 1109); conditions: 48 h, higher = more signal;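 note: huh7 hepatoma cells harbouring a luciferase neomycin HCV replicon reporter; luciferase luminescence as measure of HCV replicon replication; test concentration not given here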
[13] = target: Left-right determination factor 2 (Homo sapiens) (UniProt O00292); test: LEFTY2 binders on small-molecule microarrays, primary screen, biochemical, small-molecule microarray, 635 nm fluorescence scan (AID 1110); conditions: LEFTY2 binding, higher = more signal
[14] = target: Calmodulin-1 (Homo sapiens) (UniProt P0DP23); test: CALM1 binders on microarrays, EGTA buffer, profiling panel, biochemical, small-molecule microarray, Cy5-labelled CALM1 (AID 1111); conditions: Cy5-CALM1 binding fluorescence, higher = more signal;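 note: labelled calmodulin applied in Tris saline Tween buffer holding calcium plus EGTA and DTT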
[15] = target: Calmodulin-1 (Homo sapiens) (UniProt P0DP23); test: calcium-bound CALM1 binders on microarrays, profiling panel, artefact control for SMM control-protein annotation, biochemical, small-molecule microarray, Cy5-labelled CALM1, plus calcium (AID 1112); conditions: Cy5-CALM1 binding fluorescence, higher = more signal;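 note: score merges spot fluorescence with signal to noise from triplicate slides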
[16] = small-molecule microarray binders of probe aWnt5a, primary screen, biochemical, biotinylated probe, 635/667 nm fluorescence (AID 1113); conditions: higher = more signal;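 note: score merges 667 nm fluorescence intensity with signal-to-noise per printed feature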
[17] = small-molecule microarray binders of probe aShh, primary screen, biochemical, biotinylated probe, 635/667 nm fluorescence (AID 1114); conditions: higher = more signal;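 note: probe is biotin-labelled aShh protein from a stem cell growth factor screen; measures binding of labelled protein to compounds printed on the slide; score merges feature fluorescence at 667 nm with signal-to-noise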
[18] = small-molecule microarray binders of probe aNog, primary screen, biochemical, biotinylated probe, 635/667 nm fluorescence (AID 1115); conditions: higher = more signal;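 note: probe is biotinylated aNog protein used at 0.15 µg/mL for 1 h at 4 C; z-score combines 667 nm fluorescence of each spot with its signal to noise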
[19] = target: Torsin-1A-interacting protein 1 (Homo sapiens) (UniProt Q5JTV8); test: LAP1 binders from COS7 cell lysate, primary screen, small-molecule microarray, 635/667 nm fluorescence (AID 1116); conditions: COS7-hLAP1 lysate binding, 635 nm fluorescence, higher = more signal
[20] = target: Alpha-bungarotoxin (Bungarus multicinctus) (UniProt P60615); test: alpha-bungarotoxin binders on microarray, profiling panel, artefact control for SMM control protein annotation, biochemical, small-molecule microarray, Alexa647 label, 635/667 nm fluorescence (AID 1117); conditions: alpha-BTX-A647 binding fluorescence, higher = more signal
Alpha-bungarotoxin (Bungarus multicinctus), sequence (P60615 whole entry, looked up): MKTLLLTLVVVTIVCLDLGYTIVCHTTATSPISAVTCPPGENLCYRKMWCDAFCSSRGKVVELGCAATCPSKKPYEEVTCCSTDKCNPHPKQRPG

Fibroblast growth factor 10 (Homo sapiens), sequence (O15520 whole entry, looked up): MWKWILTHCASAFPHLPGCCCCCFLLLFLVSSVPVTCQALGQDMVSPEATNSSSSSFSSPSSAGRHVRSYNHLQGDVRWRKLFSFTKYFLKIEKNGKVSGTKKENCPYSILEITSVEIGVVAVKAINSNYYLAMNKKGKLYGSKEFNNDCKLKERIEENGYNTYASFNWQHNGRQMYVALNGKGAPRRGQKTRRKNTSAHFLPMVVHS
Dickkopf-related protein 1 (Homo sapiens), sequence (O94907 whole entry, looked up): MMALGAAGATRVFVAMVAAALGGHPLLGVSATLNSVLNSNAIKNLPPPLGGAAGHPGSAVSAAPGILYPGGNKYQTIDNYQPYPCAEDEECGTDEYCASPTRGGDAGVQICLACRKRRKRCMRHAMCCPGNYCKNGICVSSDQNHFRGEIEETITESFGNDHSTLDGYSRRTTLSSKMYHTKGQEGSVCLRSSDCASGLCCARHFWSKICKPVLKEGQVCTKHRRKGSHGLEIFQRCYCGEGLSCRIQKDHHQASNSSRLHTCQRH
Epidermal growth factor receptor (Homo sapiens), sequence (P00533 whole entry, looked up): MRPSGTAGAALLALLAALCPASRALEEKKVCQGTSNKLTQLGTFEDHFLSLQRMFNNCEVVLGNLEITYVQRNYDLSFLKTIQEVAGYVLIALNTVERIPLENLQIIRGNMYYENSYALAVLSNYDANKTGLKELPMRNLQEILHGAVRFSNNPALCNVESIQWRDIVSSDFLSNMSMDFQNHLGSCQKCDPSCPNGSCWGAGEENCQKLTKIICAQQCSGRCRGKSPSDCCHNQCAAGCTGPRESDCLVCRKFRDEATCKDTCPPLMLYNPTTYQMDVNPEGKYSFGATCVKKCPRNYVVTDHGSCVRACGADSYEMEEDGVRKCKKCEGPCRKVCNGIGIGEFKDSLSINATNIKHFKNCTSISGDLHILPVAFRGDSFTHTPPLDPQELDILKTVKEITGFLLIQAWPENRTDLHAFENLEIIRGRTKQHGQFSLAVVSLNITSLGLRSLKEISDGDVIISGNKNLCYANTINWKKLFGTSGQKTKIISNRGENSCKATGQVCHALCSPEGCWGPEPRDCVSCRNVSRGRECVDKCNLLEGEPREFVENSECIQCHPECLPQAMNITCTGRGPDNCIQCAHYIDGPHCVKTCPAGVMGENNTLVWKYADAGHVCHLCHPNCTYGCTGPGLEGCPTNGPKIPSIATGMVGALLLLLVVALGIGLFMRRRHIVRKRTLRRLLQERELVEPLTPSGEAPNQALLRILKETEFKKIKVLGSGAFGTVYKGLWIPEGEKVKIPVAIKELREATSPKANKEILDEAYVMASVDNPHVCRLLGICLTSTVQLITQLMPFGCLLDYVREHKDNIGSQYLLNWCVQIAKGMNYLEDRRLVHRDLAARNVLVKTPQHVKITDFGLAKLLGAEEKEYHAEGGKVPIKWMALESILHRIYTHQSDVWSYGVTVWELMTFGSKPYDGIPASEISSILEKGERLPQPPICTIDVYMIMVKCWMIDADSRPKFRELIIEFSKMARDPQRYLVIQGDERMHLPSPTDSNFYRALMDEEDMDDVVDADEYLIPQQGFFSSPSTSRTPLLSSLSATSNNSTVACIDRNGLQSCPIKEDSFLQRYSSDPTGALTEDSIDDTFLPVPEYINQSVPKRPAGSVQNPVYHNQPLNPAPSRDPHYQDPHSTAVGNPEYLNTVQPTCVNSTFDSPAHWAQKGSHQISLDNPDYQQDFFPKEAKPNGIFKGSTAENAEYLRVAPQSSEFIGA
Left-right determination factor 2 (Homo sapiens), sequence (O00292 whole entry, looked up): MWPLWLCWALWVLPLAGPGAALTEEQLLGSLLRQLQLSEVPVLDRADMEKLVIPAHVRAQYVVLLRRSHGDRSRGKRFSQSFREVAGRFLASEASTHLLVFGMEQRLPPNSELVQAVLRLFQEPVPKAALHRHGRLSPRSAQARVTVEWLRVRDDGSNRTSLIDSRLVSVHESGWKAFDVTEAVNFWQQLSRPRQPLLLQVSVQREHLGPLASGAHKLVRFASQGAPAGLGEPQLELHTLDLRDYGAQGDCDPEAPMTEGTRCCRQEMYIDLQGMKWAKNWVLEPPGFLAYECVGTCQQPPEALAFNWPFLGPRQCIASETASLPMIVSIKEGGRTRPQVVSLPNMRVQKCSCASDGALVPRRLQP
Torsin-1A-interacting protein 1 (Homo sapiens), sequence (Q5JTV8 whole entry, looked up): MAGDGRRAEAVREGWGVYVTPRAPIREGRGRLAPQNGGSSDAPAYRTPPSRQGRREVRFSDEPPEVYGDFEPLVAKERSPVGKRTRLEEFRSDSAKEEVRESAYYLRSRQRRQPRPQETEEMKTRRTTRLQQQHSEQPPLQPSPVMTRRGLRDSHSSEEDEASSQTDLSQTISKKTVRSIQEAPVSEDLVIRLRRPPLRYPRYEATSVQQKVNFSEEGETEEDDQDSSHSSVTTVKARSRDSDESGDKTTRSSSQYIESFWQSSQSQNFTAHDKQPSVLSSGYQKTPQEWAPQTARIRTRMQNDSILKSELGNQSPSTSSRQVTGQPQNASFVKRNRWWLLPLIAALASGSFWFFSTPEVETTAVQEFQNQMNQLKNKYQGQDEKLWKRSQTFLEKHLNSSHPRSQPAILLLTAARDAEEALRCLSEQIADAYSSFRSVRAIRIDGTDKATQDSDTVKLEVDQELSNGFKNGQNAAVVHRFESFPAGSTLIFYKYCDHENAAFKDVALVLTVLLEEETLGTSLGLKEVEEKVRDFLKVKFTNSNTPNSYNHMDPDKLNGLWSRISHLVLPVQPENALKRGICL
Follistatin-related protein 3 (Homo sapiens), sequence (O95633 whole entry, looked up): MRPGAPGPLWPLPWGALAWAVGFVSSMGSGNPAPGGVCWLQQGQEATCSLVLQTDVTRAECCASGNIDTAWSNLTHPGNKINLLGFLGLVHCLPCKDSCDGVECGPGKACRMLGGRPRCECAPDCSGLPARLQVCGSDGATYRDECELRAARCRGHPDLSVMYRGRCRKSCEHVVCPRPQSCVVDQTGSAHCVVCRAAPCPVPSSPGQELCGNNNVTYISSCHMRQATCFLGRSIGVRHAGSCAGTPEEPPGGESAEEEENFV

SMILES	composite z-score [1]	composite z-score [2]	composite z-score [3]	z-score [4]	composite z-score [5]	composite z-score [6]	composite z-score [7]	composite z-score [8]	composite z-score [9]	composite z-score [10]	composite z-score [11]	z-score [12]	composite z-score [13]	composite z-score [14]	composite z-score [15]	composite z-score [16]	composite z-score [17]	composite z-score [18]	composite z-score [19]	composite z-score [20]
COc1ccc([Si](C)(C)[C@@H]2[C@@H](CCn3cc([C@H](O)c4ccccc4)nn3)O[C@]3(C(=O)N(Cc4cccc(N5C(=O)c6cccc7cccc5c67)c4)c4ccccc43)[C@H]2C)cc1	-0.225	-0.0463	0.575	1.41 (inactive)	-0.365	-0.83	-1.32	-0.607	-1.02	-0.317	1.04	-2.89	-1.54	0.114	0.364	-0.232	-0.221	0.262	-0.364	0.0544
COCCCNC(=O)[C@@]1(c2ccc([N+](=O)[O-])cc2)CC(=O)N(C(C)C)[C@@H]1c1ccc(CO)cc1	0.0788	0.46	0.8	0.0532 (inactive)	-0.512	-0.63	0.608	0.373	0.289	1.07	-1.48	0.198	-0.195	-1.61	-0.129	0.0559	-0.211	-0.261	1.94	1.88
COc1ccc([Si](C)(C)[C@@H]2[C@@H](CC(=O)N3Cc4ccccc4C[C@H]3CO)O[C@]3(C(=O)N(Cc4ccc(N5CCC5=O)cc4)c4ccccc43)[C@H]2C)cc1	1.16	-0.259	-0.1	-1.12 (inactive)	0.46	0.852	0.744	1.06	0.644	0.331	1.02	-3.58	0.759	1.04	-0.0245	-0.124	-0.16	-0.388	1.24	0.963
CCOC(=O)C=Cc1cc(F)ccc1O	0.188	-0.137	-0.31	-1.37 (inactive)	0.168	-0.126	0.0683	0.0871	-0.258	0.835	0.261	-1.36	-0.251	-0.297	-0.352	-0.0462	0.0469	-0.181	-0.207	0.0531
COC(=O)C1N=C(c2ccc(OCCCO)cc2)N(c2ccccc2)O1 (stereo not given)	1.05	0.947	1.11	-0.155 (inactive)	1.48	1.22	0.172	0.864	0.604	0.453	0.154	-2.69	0.681	0.933	0.576	-0.196	-0.0681	0.438	0.924	2.07
COc1cc(NN2C(C(O)C3CCCCC3)C=CC3C(=O)N(c4ccccc4)C(=O)C32)cc(OC)c1OC (stereo not given)	1.11	0.946	1.43	-0.983 (inactive)	0.448	0.893	-0.455	0.722	-1.37	0.591	1.05	-1.1	-0.79	2.13	1.23	0.141	-0.11	0.658	1.5	1.98
COCCOC(=O)N1C(=O)[C@@]2(c3cc(C#CCCO)ccc31)[C@H](C(=O)N1CCCCCCC1)[C@H]1C(=O)O[C@H](c3ccccc3)[C@H](c3ccccc3)N1[C@@H]2c1ccccc1OCCO	1.24	2.67	1.6	-0.0434 (inactive)	0.663	1.35	1.31	1.58	1.43	1.86	1.4	-1.79	1.18	2.73	1.5	0.993	2.38	2.99	3.19	1.85
CN(C)C(=O)[C@@]1(CCC(=O)OC(C)(C)C)N=C(c2ccc(OCCCO)cc2)O[C@H]1c1ccccc1CN=[N+]=[N-]	1.6	0.473	0.724	0.277 (inactive)	0.965	-0.416	-0.341	0.442	-0.695	-0.0415	1.5	-1.61	-0.9	1.18	0.0572	0.0044	0.579	1.32	2.74	0.548
CCOC(=O)C1=CCC(c2ccco2)N(S(=O)(=O)c2ccc(C)cc2)C1 (stereo not given)	1.04	0.363	-0.0042	0.0407 (inactive)	1.12	1.3	0.422	1.22	0.49	1.35	1.36	-2.3	0.297	0.921	0.0331	0.0279	0.0048	-0.423	0.761	0.818
COC(=O)[C@@]1(Cc2ccc(F)cc2)[C@H]2c3cc(C(=O)N4CCCC4)n(C)c3C[C@H]2CN1C(=O)c1ccccc1	1.24	0.874	1.22	-2.19 (inactive)	0.549	0.128	-0.372	-0.296	-0.856	1.21	-0.919	-1.4	-0.917	2.5	1.11	0.122	0.0044	1.39	2.84	0.121
O=C1C2C=CC(C(O)c3cccc(O)c3)N(Nc3ccccc3)C2C(=O)N1c1ccccc1 (stereo not given)	-0.131	0.305	0.272	-0.664 (inactive)	0.134	-0.194	0.112	-0.0752	-0.347	0.959	0.752	-0.424	-0.0995	0.46	0.16	0.0077	0.398	0.496	0.539	0.546
